# Most compounds without a hit are left out; they make up all but 21% or so of the library.
# Shiga toxin inh: A qHTS for Small Molecule Inhibitors of Shiga Toxin; Vero cells, Shiga toxin protein synthesis inhibition reporter; inhibition, % at 38.7 µM; 290,000 compounds, 9.2% hits; in the data active = inhibition mostly above about 28%, no sharp cut-off; inactive = mostly below about 43%
# Sm TGR inh: qHTS Assay for the Inhibitors of Schistosoma Mansoni Peroxiredoxins. purified TGR, DTNB reduction, TNB absorbance 405 nm. Potency, µM (titrated, usually from 114 µM), usual class: inhibitors. 360,000 compounds, 3% hits. AID 485364, 2010. Schistosoma mansoni thioredoxin glutathione reductase (TGR), Q962Y6; note: nearly all actives have a fitted effect of over 60% in size
#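 Kinetic colorimetric format: TGR-catalysed, NADPH-driven DTNB reduction monitored via TNB absorbance. Enzyme dispensed at 20 nM; compound exposure 15 min at room temperature before reaction start.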
# NS1 function inh: qHTS Assay for Inhibitors of Influenza NS1 Protein Function; 270,000 compounds, 0.4% hits; Potency, µM (top dose mostly 46.1 µM); calls by dose curve; note: actives are rising curves; nearly all actives have a fitted effect of over 50% in size
#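 In this qHTS, NS1 from influenza A is expressed in budding yeast, where it slows growth. Cells are switched from glucose to 2% galactose medium (pH 6.0, -URA), treated with compound, and growth recovery is read at OD600.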
# Pf growth 96h: Primary qHTS for delayed death inhibitors of the malarial parasite plastid, 96 hour incubation. P. falciparum luciferase reporter growth, 96 h. Potency, µM (series often up to 28.7 µM), actives largely listed as inhibitors. 320,000 compounds, 6.9% hits. AID 504834, 2011
#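 Luminescence readout: decreased luciferase signal marks inhibited growth of reporter-expressing P. falciparum in infected red cells (2% hematocrit, 0.05% parasitemia final), exposed to compound two generations (96 h, 37 C, 5% CO2).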
# Cycloheximide cs: Cycloheximide Counterscreen for Small Molecule Inhibitors of Shiga Toxin. 300,000 compounds, 12% hits. cell reporter, cycloheximide protein synthesis inhibition counterscreen. max response, %; in the data active = max response mostly above about 13%, no sharp cut-off; inactive = mostly below about 14%; note: read at 38.3 µM for the half of the compounds with a filed dose
# Pf growth 48h: Primary qHTS for delayed death inhibitors of the malarial parasite plastid, 48 hour incubation; P. falciparum luciferase growth in erythrocytes, 48 h; Potency, µM (doses to about 28.7 µM), hits mostly inhibitors; 310,000 compounds, 5.9% hits; AID 504832, 2011
#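 Read-out is firefly luciferase luminescence from an integrated reporter in P. falciparum, so falling signal marks reduced parasite growth. Infected erythrocytes were at 2% hematocrit and 0.1% parasitemia (final) in Albumax-supplemented RPMI 1640.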
# Hits are given with their value; n = inactive; u = inconclusive; x = not tested or not shown; + = active, no number; [ ] = remark or other dose. Unless noted, calls come from the whole dose curve; as a rule, active = well fitted curve in the direction sought with a large enough effect; inconclusive = small, poorly fitted or top-dose-only effect, or another doubt; inactive = no such curve, though single readings can be large; an effect the other way counts as inactive or inconclusive.
SMILES,Shiga toxin inh,Sm TGR inh,NS1 function inh,Pf growth 96h,Cycloheximide cs,Pf growth 48h
Oc1ccc(C=Nc2ccc3ncccc3c2)c(O)c1,106,u,u,n[5.75 µM],56,u
Cc1nc2c(-c3ccccc3)c(C)nn2c(C)c1CCC(=O)NCc1ccc(Cl)cc1,x,n,x,x,x,x
CCc1nc2ccc(C(=O)NCc3ccc(C)o3)cc2nc1CC,n,u,n,n,n,n
Cc1ccc(/C(O)=C2\C(=O)C(=O)N(Cc3cccnc3)C2c2ccccc2[N+](=O)[O-])cc1 (configuration not stated),83.3,n,n,n,37.3,n
COc1ccc2nc(NC(=O)CSc3nnc(-c4ccoc4C)n3C)sc2c1,80,n,n,n,46,n
COc1cc2c(cc1O)C(Cc1ccc(O)cc1)[N+](C)([O-])CC2 (configuration not stated),n,u,n,n,n,n
COc1cccc(C=O)c1OC(=O)N1CCOCC1,n,n,n,n,n,n[0.00184 µM]
Cc1ccccc1NC(=O)c1ccc2nc(N3CCOCC3)sc2c1,38,n,n,u,28,n
CC[C@@]1(O)CC2CN(CCc3c([nH]c4ccccc34)[C@](C(=O)OC)(c3cc4c(cc3OC)N(C)C3[C@@](O)(C(=O)OC)C(OC(C)=O)[C@]5(CC)C=CCN6CC[C@@]43C65)C2)C1 (some centres not stated),x,x,x,0.54µM,x,0.76µM
N#CCC(=O)Nc1ccc(C(=O)OCC(=O)NCCCc2ccccc2)cc1,n,n,n,1.17µM,n,n
CCOC(=O)C1=C(C)NC(C)=C(C(=O)OCC)C1c1cn(-c2ccccc2)nc1-c1ccco1,n,n,n,x,n,4.7µM
CC(=O)Nc1ccc(SC[C@H](CC(C)C)N2CCN(CC(C)C)CCC2=O)cc1,n,u,n,u,n,u
CCCCC/C(=N\NC(=O)Nc1ccccc1)c1ccccc1,n,n,x,n,n,u
CC(=O)N1CCN(S(=O)(=O)c2ccc(C)cc2)C1c1ccc(N(C)C)cc1 (configuration not stated),n,n[11.4 µM],n,n,n,x
Cc1cccc(CCNC(=O)C2CCCN(S(=O)(=O)c3cccc4nsnc34)C2)c1 (configuration not stated),n,n,n,n,n,u
O=c1[nH]c(O)c(C=Nc2ccccc2[N+](=O)[O-])c(=O)[nH]1,n,n,x,n,n,n
CCn1c(SCC(=O)Nc2ccc3c(c2)OCCO3)nnc1-c1c[nH]c2ccccc12,n,n,n,u,12,u
CCNc1ccc(C(=O)Nc2ccc3nc(C)sc3c2)cc1[N+](=O)[O-],n,n,n,u,27,u
N#CC1=C(N)OC2=C(C(=O)CCC2)C1c1ccccc1 (configuration not stated),n,n,n,u,n,n
CCOc1cccc(N2C(=O)CC(N(CCc3ccc(OC)c(OC)c3)C(=O)CC)C2=O)c1 (configuration not stated),n,n,n,5.86µM,n,n
CCCc1nn(C)c(C(=O)Nc2ccc(Cl)cc2)c1Cl,n,n,n,n,24.9,n
Cc1ccccc1NC(=S)NC1CCCC1,n,n,n,u,n,u
COc1ccc(C(Nc2ccccn2)c2c(NC(=O)c3ccco3)sc(C)c2C)cc1OC (configuration not stated),n,u,n,5.2µM,22,u
COC(=O)Cc1ccc(NC(=O)c2cccs2)cc1,82,n,n,n,49,n
O=C(O)C1=CC[C@@H](c2ccc(Cl)cc2)N(S(=O)(=O)c2ccc(Cl)cc2)C1,x,u,x,n,x,n
SMILES,Shiga toxin inh,Sm TGR inh,NS1 function inh,Pf growth 96h,Cycloheximide cs,Pf growth 48h
O=C(O)c1cccc(-c2nnn(Cc3ccccc3)n2)c1,63,n,n,n,70,n
O=C(NNC(=O)c1ccc2ccccc2c1O)c1cccs1,n,n,n,u,n,n
O=C1CSC(c2cn(-c3ccccc3)nc2-c2ccccc2)N1Cc1ccco1 (configuration not stated),n,u,n,2.9µM,19,13µM
O=c1c2ccccc2nnn1COc1cccc2ccccc12,143,n,x,n,45,n
CC(=O)C1=C(O)C(=O)N(c2ccc(Br)cn2)C1c1ccc(Br)cc1 (configuration not stated),92.7,n,n,n,20.7,n
Nc1cccc(Oc2cnccn2)c1,n,n,n,n,n,x
CCOC(=O)C1CCN(C(=O)Cn2c(-c3cccs3)cc3cc(Cl)ccc32)CC1,x,n,x,x,x,x
C/C(Cn1nc([N+](=O)[O-])cc1C)=N\NC(=O)COc1ccccc1[N+](=O)[O-],+,n,n,n,24.9,n
CCOc1ccc(NC(=O)CN(C)C(=O)C2CC(=O)N(c3ccc4c(c3)OCCO4)C2)cc1OCC (configuration not stated),x,n,x,u,x,u
CC(=O)Nc1ccc(C(=O)NNC(=O)Cc2ccccc2)cc1,n,n,n,n,n,n
O=C(O)c1ccc2c(c1)C(=O)N(c1ccccc1-c1ccccc1)C2=O,n,n,n,n,n,n
CCCC(=O)NC(=S)Nc1sc2c(c1C(N)=O)CCC2,n,n,n,n,n,n
COc1ccc(S(=O)(=O)N(CC(=O)NCc2ccco2)C2CCCCC2)cc1OC,n,u,n,n,n,u
COc1ccc(CNC(=O)c2cc(-c3ccc(OC)cc3)on2)cc1,x,n,x,x,x,x
Cc1cc(C)n(-c2nc(-n3nc(C)cc3C)c3c4c(sc3n2)COC(C)(C)C4)n1,n,n,n,1µM,n,u
COC(=O)[C@@]1(Cc2ccc(F)cc2)[C@H]2c3cc(C(=O)N(C)C)n(CCc4ccccn4)c3C[C@H]2CN1C(=O)c1ccccc1,n,n,n,3.3µM,n,2.6µM
O=C1OC(c2ccccc2)=NC12CC2c1ccc(Cl)cc1 (configuration not stated),n,14µM,n,n,n,n
CCNC(=S)N1CCN(C(c2ccccc2)c2ccccc2)CC1,n,n,n,8.28µM,n,13.1µM
COc1ccc(CC(=O)Nc2cc(Cl)ccc2O)cc1,n,n,n,u,11,u
CCOC(=O)c1ccc(NC(=O)CSc2nc3ncccc3[nH]2)cc1,16.2,n,n,u,23.2,n
COc1ccc(CS(=O)(=O)CC(C)(O)c2ccc(Cl)cc2)cc1 (configuration not stated),n,n,n,n,n,n
NC1=NC(=Nc2cccc(Cl)c2)c2ccccc21,n,n,n,n,n,n
COc1cccc(NC2=C(NCCO)C(=O)c3ccccc3C2=O)c1,x,n,n,n,11,n
O=C(O)CSC1=NC(=Nc2ccc(Cl)cc2)C2(CCCCC2)N1c1cccc(C(=O)O)c1,n,n,n,n,n,n
O=S(=O)(c1cccs1)N1CCC(CO)(Cc2ccc(Cl)cc2)CC1,n,n,n,0.74µM,n,n
Nc1ccc(SCc2nc3cccc4c3n2CCC4)cc1,55,n,n,n,25,n
CCOC(=O)Cc1csc(NC(=O)c2ccc(C)cc2)n1,91,n,n,n,34,n
COc1cc(C(=O)Nc2ccc(NC(=O)c3ccc(Br)cc3)cc2)cc(OC)c1OC,x,n,x,x,x,x
CSc1ccccc1Nc1ncnc(N)n1,n,n,n,n,n,n
